Screening results deposited in PubChem BioAssay by National Center for Advancing Translational Sciences (NCATS).
FH mod – Identification of activators of human fumarate hydratase by quantitative high-throughput screening. FH coupled MDH/diaphorase resazurin fluorescence, 15 min. AID 1347055, 2019. Potency, µM (top dose mostly 79.9 µM), inactives show top-dose activity change, negative = inhibition, usual class: inhibitors. 54,000 tested, 0.22% active. Fumarate hydratase, mitochondrial (Homo sapiens), P07954; note: the screen sought activators but most active calls are inhibition curves; nearly all actives have a fitted effect of over 45% in size
Target sequence (P07954 whole entry, looked up): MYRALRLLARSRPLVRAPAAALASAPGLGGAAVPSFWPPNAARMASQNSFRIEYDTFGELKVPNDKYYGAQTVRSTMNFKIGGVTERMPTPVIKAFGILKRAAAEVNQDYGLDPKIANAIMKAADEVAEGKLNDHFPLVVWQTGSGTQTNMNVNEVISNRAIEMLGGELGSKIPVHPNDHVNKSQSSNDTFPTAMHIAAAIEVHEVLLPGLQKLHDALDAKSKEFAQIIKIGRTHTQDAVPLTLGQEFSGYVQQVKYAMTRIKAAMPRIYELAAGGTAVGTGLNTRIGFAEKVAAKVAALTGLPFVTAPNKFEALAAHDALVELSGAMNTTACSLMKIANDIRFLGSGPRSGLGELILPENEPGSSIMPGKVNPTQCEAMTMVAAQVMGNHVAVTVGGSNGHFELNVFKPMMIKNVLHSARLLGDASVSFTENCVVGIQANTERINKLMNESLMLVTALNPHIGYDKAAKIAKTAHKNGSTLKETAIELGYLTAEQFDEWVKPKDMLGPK
SKOV3 invasion – inhibitors of ovarian cancer cell adhesion and invasion in omental model | 46,000 tested, 0.1% active | Potency, µM (top dose mostly 45.8 µM), for the others: top-dose activity change, negative = inhibition, hits mostly inhibitors | SKOV3ip1-GFP adhesion/invasion on 3D omental model, fluorescence;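 note: plate controls were DMSO wells for no effect and tomatine positive control wells for full effect; nearly all actives have a fitted effect of over 65% in size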
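Primary human omental fibroblast/mesothelial 3D culture pre-formed 48 h. SKOV3ip1-GFP cells added with compounds (0.36-46 umol/L), incubated 2 h RT/16 h 37 C, fixed; GFP cells quantified at 488/509 nm.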
p53null 32C tox – kills p53 null cells at the permissive temperature; H1299-neo p53 null cells, ATP luminescence, 24 h, 32C; Potency, µM (highest dose often 46.1 µM), for the others: at the highest dose activity change, negative = cytotoxicity, usual class: cytotoxic; 55,000 tested, 0.62% active; AID 903;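 note: 0% = DMSO only and -100% = full killing by 100 µM tamoxifen; nearly all actives have a fitted effect of over 55% in size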
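Cells lacking p53 (H1299-neo) are plated at 600 per well and allowed to settle overnight at 37C. Test compounds (up to 46 uM) are added and held 24 hours at 32C, then ATP is quantified by luminescence.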
NTMT1 inhibitor – NTMT1 methyltransferase inhibition. Q9BV86. NTMT1 MTase-Glo SAH luminescence, purified enzyme. Potency, µM (highest dose often 114 µM), for the others: at the highest dose activity change, negative = inhibition, most hits filed as inhibitors. 59,000 tested, 2.5% active. AID 1645870;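 note: plate controls were DMSO vehicle for no effect and no enzyme for full effect; nearly all actives have a fitted effect of over 65% in size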
Target sequence (Q9BV86 whole entry, looked up): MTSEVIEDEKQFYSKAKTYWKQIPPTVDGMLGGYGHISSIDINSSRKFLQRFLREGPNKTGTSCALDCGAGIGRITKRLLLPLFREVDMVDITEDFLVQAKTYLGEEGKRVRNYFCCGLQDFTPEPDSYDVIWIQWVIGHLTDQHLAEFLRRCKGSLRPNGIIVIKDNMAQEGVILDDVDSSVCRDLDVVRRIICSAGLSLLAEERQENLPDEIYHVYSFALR
p53null 39C kill – kills p53 null cells at the nonpermissive temperature | H1299 p53-null (neo) cells, 39C, ATPlite viability, 24 h | Potency, µM (series often up to 46.1 µM), for inactives: top-dose activity, negative = cell killing, actives largely listed as cytotoxic | 55,000 tested, 0.97% active;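 note: 0% = DMSO only and -100% = full killing by 100 µM tamoxifen; nearly all actives have a fitted effect of over 50% in size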
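Following overnight plating at 37C (600 cells/well), H1299-neo or H1299-p53A138V cells are dosed up to 46 uM. Incubation lasts 24 hr at 39C before ATP detection.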
The depositor's hits bear a star; i = inactive; ? = inconclusive; . = not tested or not shown; ! = not confirmed by another sample; [ ] = dose if it differs, or a comment. Shown is part of a subset that was picked to be rich in hits. Calls come from the whole dose curve; as a rule, active = well fitted curve in the direction sought with a large enough effect; inconclusive = small, poorly fitted or top-dose-only effect, or another doubt; inactive = no such curve, though single readings can be large; an effect the other way counts as inactive or inconclusive. Unless noted, % is set by controls: 0 for no effect and ±100 for the full control effect; potency is the fitted concentration of half-maximal effect.

SMILES | FH mod | SKOV3 invasion | p53null 32C tox | NTMT1 inhibitor | p53null 39C kill
CC(=O)Nc1sc2c(c1-c1nc3ccccc3s1)CCN(C(=O)OC(C)(C)C)C2 | . | . | . | -1% | .
CCc1cnc2c(c1SC(C(C)=O)C(=O)N(C)C)c(=O)n(C)c(=O)n2C (centres undefined) | -3% | 4% | 7% | 25µM* | -7%
O=C(CN1C(=O)N/C(=C\c2cccn2-c2cccc(C(=O)O)c2)C1=O)Nc1cccc(Cl)c1 | . | . | . | 79µM* | .
CNc1nccc(-c2cccc3ccccc23)n1 | . | . | . | -5% | .
CCCCN(CC)CCNC(=O)c1cc2c(-c3ccc(Cl)cc3)nn(C)c2s1 | -12% | ? | ? | ? | 16µM*
Nc1ncnc2c1ncn2[C@@H]1O[C@H](COP(=O)(O)OP(=O)(O)OP(=O)(O)OP(=O)(O)OC[C@@H]2O[C@H](n3cnc4c(N)ncnc43)[C@@H](O)C2O)C(O)[C@H]1O (some centres undefined) | 0%[53.3 µM] | . | . | . | .
CCOc1cc(C(=O)Nc2ccc3nc(Nc4cccc(Cl)c4)cc(C)c3c2)cc(OCC)c1OCC | -12% | 73% | -4% | -8% | -2%
COc1ccc(-c2nc(SCC(=O)Nc3cccc(C(C)=O)c3)n[nH]2)cc1 | ? | 12% | ? | -12% | 25µM*
CCCCc1ccc(-n2nc3cc(C)c(NC(=O)Cc4ccccc4)cc3n2)cc1 | 3% | 21% | -7%[9.22 µM] | 79µM* | 1%
CCc1ccc(NC(=O)Nc2cn(C)c(=O)c3ccccc23)cc1 | 32µM*[activator] | ? | 7% | ? | 12%
C[N+](C)(C)CC[N+]1(C)Cc2c(Cl)c(Cl)c(Cl)c(Cl)c2C1 | -8%[53.3 µM] | . | . | 7.9µM* | .
Cc1ccc(C(=O)COC(=O)CCC(=O)Nc2ccc(Oc3ccccc3)cc2)cc1C | 4% | 1% | 0% | 5% | -20%
CCc1ccc(S(=O)(=O)Nc2cccc(-c3ccc(OC)nn3)c2)s1 | -3% | 9% | 2% | 9% | -1%
C=CC(=O)Nc1cc(N2CCN(CC)CC2)ccc1Nc1cc(N(C)C(=O)Nc2c(Cl)c(OC)cc(OC)c2Cl)ncn1 | . | . | . | -3% | .
C[n+]1ccc(-c2c3nc(c(-c4cc[n+](C)cc4)c4ccc([nH]4)c(-c4cc[n+](C)cc4)c4nc(c(-c5cc[n+](C)cc5)c5ccc2[nH]5)C=C4)C=C3)cc1 | 6% | . | . | 14µM* | .
CCC(Cc1ccccc1)NC(=O)Cn1nc(C)n2c(cc3occc32)c1=O (centres undefined) | -2% | 10% | 2% | 89µM* | -9%
COc1ccccc1CNc1ccc(S(=O)(=O)Nc2nccs2)cc1 | . | . | . | 1% | .
Oc1cc(-c2nc(-c3ccccc3)[nH]c2-c2ccncc2)ccc1Cl | -14% | -11% | . | 16%[57.5 µM] | .
CCN(CC)S(=O)(=O)c1ccc2c(c1)c(=O)c(C(=O)NCc1ccccc1Cl)cn2C | -5% | i | ? | -15% | 5µM*
O=C(Cn1nc2c(cc1=O)CCCC2)NCc1ccccc1 | 1% | i | 29% | 89µM* | 23%
COc1cccc(NC(=O)Nc2cc(-c3cn4cccnc4n3)ccc2OC)c1 | -9% | i | 16µM* | -9% | 7.9µM*
C[C@H]1[C@H](O)O[C@@H]2O[C@@]3(C)CC[C@H]4[C@H](C)CC[C@@H]1[C@@]24OO3 | 0% | . | . | -18%[57.5 µM] | .
COc1ccc(NC(=O)c2c(NC(=O)COc3ccccc3)sc3c2CCCCC3)cc1 | 4% | 0% | 0% | 4% | -5%
CCCCCCCCCCCCCCCC[n+]1ccccc1 | -8%[53.3 µM] | . | . | 22µM* | .
COc1ccc(S(=O)(=O)Nc2cccc(-c3ccc(N4CCC(C)CC4)nn3)c2)cc1OC | . | -11% | 3.2µM* | . | 7.9µM*
SMILES | FH mod | SKOV3 invasion | p53null 32C tox | NTMT1 inhibitor | p53null 39C kill
O=C(OCC#CCSc1nnc(-c2ccc3ccccc3c2)o1)c1ccccc1 | . | . | . | 4% | .
O=C(NC1CCCCC1)c1cccc(COCC(F)(F)F)c1 | . | . | 2% | . | -9%
CC(C)n1cnc2c(NCc3cccc(C(F)(F)F)c3)ncnc21 | -1% | . | . | -17% | .
O=C(OCC12OC1C=CC(OC(=O)c1ccccc1)C2O)c1ccccc1 (centres undefined) | 3%[53.3 µM] | . | . | 11%[29.8 µM] | .
Cc1ccc(NC(=O)c2cc(S(=O)(=O)N3CCC(C)CC3)cn2C)cc1Cl | -4% | i | 8% | 89µM* | 8%
Cc1cnc(-c2ccccc2C(C)C)nc1NCC1CCN(c2cnccn2)CC1 | . | . | . | 21% | .
CCOC(=O)c1c(NC(=O)c2ccc(S(=O)(=O)N(CC(C)C)CC(C)C)cc2)sc2c1CCN(CC)C2 | -9% | -5% | 0% | 89µM* | 4%
Cc1nnc(-c2cnn(C)c2N)n1CCCn1ccnc1 | . | . | . | -15%[57.5 µM] | .
O=C(Nc1ccc(NC(=O)c2ccco2)nc1)c1cccnc1 | . | . | 13µM* | . | ?
CC1(C=O)CCCC2(C)C1CCC13CC(CO)C(CCC12)C3 (centres undefined) | 0% | . | . | -9%[57.5 µM] | .
Cc1ccc2nc(/C(C#N)=C/c3ccc(-c4ccc(F)cc4F)o3)[nH]c2c1 | -9% | -11% | -16% | ? | 7.9µM*
Cc1ccccc1C(=O)N1CCc2cc(-c3nc(NC(=O)Cc4ccc5c(c4)OCCO5)sc3C)ccc21 | . | . | . | -2% | .
O=C(Nc1ccc(Cl)cc1)N1CCC(c2ccccc2)C1 (centres undefined) | -4% | -2% | 4µM* | 8% | ?
OC[C@H]1O[C@@H](OCCc2ccccc2)[C@H](O[C@@H]2OC[C@](O)(CO)[C@H]2O)[C@@H](O)[C@@H]1O | 3%[53.3 µM] | . | . | 5%[29.8 µM] | .
O=C1NC(=O)[C@@H](c2c[nH]c3ccccc23)[C@H]1c1cn2c3c(cccc13)CCC2 | . | . | . | -8% | .
Nc1c(C(=O)Nc2ccc(C(=O)O)cc2)sc2nc3c(cc12)CCCC3 | -18% | 8% | ? | 25µM* | ?
CC(C)c1ccccc1-c1ncc(F)c(NCc2ccc(-n3ccnn3)cc2)n1 | . | . | . | 5% | .
Nc1ncc(C(=O)NC2CN(C(=O)C3CC3)C2)c2ccc(-c3cccc(F)c3)nc12 | . | . | . | -1% | .
COc1ccccc1CNC(=O)CSc1ncc2c(n1)-c1ccc(Cl)cc1N(Cc1ccccc1)S2(=O)=O | -7% | i | -8% | 2% | -11%
Cc1cc2nn(-c3ccccc3)nc2cc1NC(=O)Cc1ccc(Cl)cc1 | -29% | -2% | -2% | 0% | -10%
CC(=O)c1ccc(NC(=O)CN2C(=O)c3cccnc3Sc3ccccc32)cc1 | -31% | i | -11% | 4% | 8%
CCOc1ccc(C(=O)Nc2ccc3c(c2)OCCO3)cc1Br | -3% | i | ? | 0% | 13µM*
Cc1ccc(-c2cc(-c3ccccc3C)[nH]n2)c(O)c1 | . | . | 13µM* | . | -96%
Cc1ccc(NC(=O)c2cnn3c(C)cc(C)nc23)c(C)c1 | . | . | . | 8% | .
COc1ccccc1Nc1nn2c(=O)c3ccc(C(=O)NCCC4=CCCCC4)cc3nc2s1 | -10% | 13% | ? | -26% | 4µM*
